Calls of active or inactive are those of the source. The calls were made as follows: active = hit-call score of the fitted dose curve at least 0.9, where 1 is the maximum; inactive = score below 0.9.
test: ATG_CRE_CIS: Attagene CIS-FACTORIAL HepG2 Assay for human cAMP Responsive Element (CRE) binding protein 3 (AID 2282926); details: HepG2 CRE cis-reporter, Attagene multiplexed mRNA; actives raise or lower the signal
Description: ATG_CIS is a cell-based, multiplexed-readout assay that uses HepG2, a human liver cell line, with measurements taken at 24 hours after chemical dosing in a 24-well plate.ATG_CRE_CIS is one of 52 assay component(s) measured or calculated from the ATG_CIS assay. It is designed to make measurements of mRNA induction, a form of inducible reporter, as detected with fluorescence intensity signals by Reverse transcription polymerase chain reaction (RT-PCR) and Capillary electrophoresis technology.Data from the assay component ATG_CRE_CIS was analyzed into 1 assay endpoint. This assay endpoint, ATG_CRE_CIS, was analyzed with bidirectional fitting relative to DMSO as the negative control and baseline of activity. Using a type of inducible reporter, measures of mRNA for gain or loss-of-signal activity can be used to understand the reporter gene at the transcription factor-level as they relate to the gene CREB3. Furthermore, this assay endpoint can be referred to as a primary readout, because this assay has produced multiple assay endpoints where this one serves a reporter gene function. To generalize the intended target to other relatable targets, this assay endpoint is annotated to the dna binding intended target family, where the subfamily is basic leucine zipper.
Human liver HepG2 cells are transiently transfected with multiple reporter transcription units (MRTUs) in 6-well plates using FuGene 6 reagent (Roche; 3 ml FuGene/1 mg DNA). The MRTU constructs are regulated by a cis-regulating element (promoter). […] A major difference between the CIS and TRANS system is that in CIS activities of endogenous TFs are measured, whereas the TRANS assay evaluates changes in activities of exogenous, chimeric NR-Gal4 proteins. […] At the end of 24 hour incubation, total RNA was isolated using TriZol reagent (Invitrogen). The isolated RNA is then reverse-transcribed using oligo(dT) primer and Mo-MLV reverse transcriptase (Invitrogen) with DNAse I (Ambion) treatment for 30 min. The one-tenth of the produced cDNA was amplified by PCR using Taq DNA polymerase (Invitrogen) and two reporter sequence-specific primers. The PCR products were fluorescently labeled by primer extension with 6-arboxyfluorescein (6-FAM) 5'-labeled reporter sequence-specific primer (2 min at 95 C, 20 s at 68 C and 10 min at 72 C) and these products were digested with 5U of HpaI (New England Biolabs) for 2h at 37 C. The fragments were purified using Qiaquick PCR columns (Qiagen), analyzed on an ABI 3130xL genetic analyzer (Applied Biosystems) with peak positions identified by using a set of X-rhodamine (ROX)-labeled MapMarker1000 molecular weight standards (BioVentures). The raw capillary electrophoresis data was processed using Attagraph software (Attagene).

| SMILES | outcome | AC50 |
| --- | --- | --- |
| OCCCCO | inactive | – |
| COC(=O)Nc1cccc(OC(=O)Nc2cccc(C)c2)c1 | inactive | – |
| O=NN1CCCCCC1 | inactive | – |
| C=CC(F)(C(F)(F)F)C(F)(F)C(F)(F)F (stereo not given) | inactive | – |
| OC(c1ccc(Cl)cc1)(c1ccc(Cl)cc1)c1cccnc1 | inactive | – |
| CCCCCCCCCCCCCl | inactive | – |
| O=NN1CCCCCCC1 | inactive | – |
| CN(C1CCCCC1)C1CCCCC1 | inactive | – |
| CC(C)O.CC(C)O.OCCN(CCO)CCO.OCCN(CCO)CCO.[Ti] | inactive | – |
| [Cl][Sn]([c]1ccccc1)([c]1ccccc1)[c]1ccccc1 | – | 367 nM (active) |
| O=C(O)COc1cc(Cl)c(Cl)cc1Cl | inactive | – |
| CC(=Cc1ccccc1)[N+](=O)[O-] | inactive | – |
| CC(C)(c1ccc(O)c(-c2ccccc2)c1)c1ccc(O)c(-c2ccccc2)c1 | inactive | – |
| CCOP(=S)(OCC)SCSc1cc(Cl)ccc1Cl | inactive | – |
| C=CC(=O)OCC(COC(=O)C=C)(COC(=O)C=C)COC(=O)C=C | inactive | – |
| Cc1ccc(OP(=O)(Oc2ccc(C)cc2C)Oc2ccc(C)cc2C)c(C)c1 | inactive | – |
| CCCCN(CCCC)C(=S)S | inactive | – |
| O=C/C(Cl)=C(/Cl)C(=O)O | inactive | – |
| O=C(O)COc1ccc(Cl)cc1 | inactive | – |
| O=[N+]([O-])c1ccccc1O | inactive | – |

| SMILES | outcome | AC50 |
| --- | --- | --- |
| Cc1cc(C(F)(C(F)(F)F)C(F)(F)F)ccc1NC(=O)c1cccc(I)c1C(=O)NC(C)(C)CS(C)(=O)=O | inactive | – |
| C1CCC(C2CCCCC2)CC1 | inactive | – |
| O=C(O)c1cc(I)cc(I)c1I | inactive | – |
| CCCCCCCCCCBr | inactive | – |
| C=CCN=C=S | inactive | – |
| CC(C)[N+](=O)[O-] | inactive | – |
| CC(C)=CC1C(C(=O)OCc2cccc(Oc3ccccc3)c2)C1(C)C (stereo not given) | inactive | – |
| CC(C)(C)c1cc([N+](=O)[O-])cc(C(C)(C)C)c1O | inactive | – |
| c1ccc(-c2cccc(-c3ccccc3)c2)cc1 | inactive | – |
| Cc1cccc(N=Nc2ccc(N(C)C)cc2)c1 | inactive | – |
| Cc1cc(Cl)ccc1N | inactive | – |
| CC(=O)C(F)(F)C(F)(F)F | inactive | – |
| CCCCOC(=O)COC(=O)c1ccccc1C(=O)OCCCC | inactive | – |
| Nc1ccc(-c2ccccc2)cc1 | inactive | – |
| N#Cc1cccnc1 | inactive | – |
| CCN(CC)C(=O)C(Cl)=C(C)OP(=O)(OC)OC | inactive | – |
| Clc1cnc(Oc2ccc(Oc3ncc(Cl)cc3Cl)cc2)c(Cl)c1 | inactive | – |
| C#C[C@]1(O)CC[C@H]2[C@@H]3CCC4=CC(=O)CC[C@]4(C)[C@H]3CC[C@@]21C | inactive | – |
| CCOc1cc(C=O)ccc1O | inactive | – |
| CC(C)N(C(=O)CCl)c1ccccc1 | inactive | – |
